Rab9 promoter act = Rab9 promoter activation; Huh7 Rab9 promoter-luciferase reporter, luminescence, 24 h; Potency, µM (titrated, usually from 9.22 µM), hits mostly activators; hit rate 2.8% among 320,000; AID 485297; note: nearly all actives have a fitted effect of over 60% in size
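Luminescence read-out: Huh7 cells stably expressing Rab9-luciferase, treated 24 h with compound at 37 °C, then lysed with luciferase reagent for 10 min at ambient before reading.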
FLuc modulator = inhibits or activates purified firefly luciferase, miR-21 counter-screen; P08659; purified FLuc, Km substrates, luminescence inhibition; Potency, µM (top dose mostly 57.5 µM), most hits filed as inhibitors; hit rate 6.9% among 360,000; note: nearly all actives have a fitted effect of over 55% in size
Target sequence (P08659 whole entry, looked up): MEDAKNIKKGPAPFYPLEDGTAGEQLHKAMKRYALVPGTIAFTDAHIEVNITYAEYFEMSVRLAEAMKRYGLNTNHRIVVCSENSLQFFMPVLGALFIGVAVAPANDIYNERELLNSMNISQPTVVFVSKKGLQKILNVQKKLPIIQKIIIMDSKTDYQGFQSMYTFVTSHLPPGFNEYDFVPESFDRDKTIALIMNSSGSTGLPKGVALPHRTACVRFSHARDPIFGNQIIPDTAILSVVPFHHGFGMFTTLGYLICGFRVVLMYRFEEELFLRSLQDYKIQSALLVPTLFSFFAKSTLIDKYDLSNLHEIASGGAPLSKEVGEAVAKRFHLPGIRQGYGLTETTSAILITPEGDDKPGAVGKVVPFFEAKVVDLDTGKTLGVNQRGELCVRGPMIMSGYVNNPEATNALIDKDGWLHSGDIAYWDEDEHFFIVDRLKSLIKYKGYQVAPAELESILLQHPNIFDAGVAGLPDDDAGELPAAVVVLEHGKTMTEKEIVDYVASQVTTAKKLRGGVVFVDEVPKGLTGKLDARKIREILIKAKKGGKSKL
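Purified P. pyralis luciferase (10nM final) with 10uM D-luciferin and 10uM ATP (Km levels) in 50mM Tris acetate pH 7.5, 10mM Mg acetate, 0.01% Tween-20, 0.05% BSA; qHTS 6-point titration, ~60 µM downward; luminescence read.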
NPC1 promoter act = activates the NPC1 promoter | hit rate 2.4% among 320,000 | Potency, µM (top dose mostly 9.22 µM), most hits filed as activators | Huh7 NPC1 promoter luciferase reporter, 24 h; note: nearly all actives have a fitted effect of over 60% in size
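Compounds in DMSO were transferred onto Huh7 NPC1-luciferase reporter cells pre-incubated 2 h; after 24 h at 37 °C, Amplite reagent was dispensed and luminescence recorded 10 min later.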
ELG1 DNA repair = ELG1-dependent DNA repair inhibition; HEK293T ELG1-luciferase reporter, luminescence, 16 h; DNA damage induced by 5-fluorouridine; hit rate 2.3% among 330,000; Potency, µM (series often up to 46.1 µM), usual class: inhibitors; AID 504467; note: nearly all actives have a fitted effect of over 55% in size
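Quantitative HTS, concentration-response format. 2,000 cells/well co-treated with 5-fluorouridine and compound, 16 hr in 5% CO2 at 37 °C; ONE-Glo luminescence read after 30 min.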
ELG1 genotox = induces genotoxicity in HEK293T cells with luciferase-tagged ELG1 | Potency, µM (highest dose often 46 µM), actives largely listed as activators | AID 504466 | hit rate 1.3% among 330,000 | HEK293T ELG1-luciferase reporter, luminescence, 16 h; note: nearly all actives have a fitted effect of over 60% in size
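Genotoxic stress is detected as increased luminescence from luciferase-tagged ELG1 in HEK293T cells, measured with ONE-Glo after a 16 hr treatment at 37 °C.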
SMN2 splice enh = enhancers of SMN2 splice variant expression. HEK293 SMN2-luciferase splicing reporter, luminescence, 30-36 h. Potency, µM (highest dose often 46.1 µM), most hits filed as activators. hit rate 2.8% among 210,000. AID 1458; note: nearly all actives have a fitted effect of over 55% in size
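qHTS luciferase splicing reporter: luminescence rises when SMN2 exon 7 is included in transfected HEK293 cells. Compound exposure lasted 30-36 h at 37C, with 4.5 mM final sodium butyrate as control, followed by a ONE-Glo read.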
Of the large screens only hits and unclear results are named; the others gave an inactive call. Rows were chosen to be rich in hits. Some 9.3% of all compounds tested hit in one or more screens of this group. Calls come from the whole dose curve; as a rule, active = well fitted curve in the direction sought with a large enough effect; inconclusive = small, poorly fitted or top-dose-only effect, or another doubt; inactive = no such curve, though single readings can be large; an effect the other way counts as inactive or inconclusive.

COc1ccccc1CSc1nc2n(n1)C(c1ccccc1)C(C(=O)Nc1ccc(C)cc1)=C(C)N2 (centres undefined)	none (no result: Rab9 promoter act, NPC1 promoter act, ELG1 DNA repair, ELG1 genotox)
COc1cc2c(C(=O)N3CCN(C)CC3)c(C)oc2cc1Br	none
COc1ccc(/C=C/c2nc(-c3ccccc3O)n(-c3ccccc3)n2)cc1	FLuc modulator inconclusive
Cc1c(CNC2CCC(C)CC2)c(C(=O)O)c(C)n1Cc1ccccc1F (centres undefined)	none (no result: Rab9 promoter act, NPC1 promoter act, ELG1 DNA repair, ELG1 genotox)
CC(=O)N1/C(=C/c2ccc(N(C)C)cc2)C(=O)c2ccccc21	FLuc modulator 17µM, ELG1 DNA repair inconclusive
CNC(=O)COc1ccc(Nc2nnc(-c3ccc(C)c(S(=O)(=O)NC(C)(C)C)c3)c3ccccc23)cc1	FLuc modulator 15.1µM (no result: Rab9 promoter act, NPC1 promoter act, ELG1 DNA repair, ELG1 genotox)
Cc1c(C(=O)Nc2ccccn2)oc2c(Cl)cccc12	FLuc modulator inconclusive, ELG1 DNA repair inconclusive, ELG1 genotox 5.2µM (no result: SMN2 splice enh)
O=C(O)c1cc(-c2ccc(C(F)(F)F)cc2)nc2n[nH]c(-c3ccccc3)c12	FLuc modulator 3.01µM (no result: Rab9 promoter act, NPC1 promoter act, ELG1 DNA repair, ELG1 genotox, SMN2 splice enh)
O=C(NC1CCN(C(=O)c2cccc([N+](=O)[O-])c2)CC1)c1ccccc1	none (no result: SMN2 splice enh)
Cc1cccc(Cc2nnc(CCC(=O)N(C)CCc3ccccc3)o2)c1	Rab9 promoter act 4µM, FLuc modulator 7.6µM, NPC1 promoter act 3.5µM, ELG1 DNA repair inconclusive, ELG1 genotox 18µM (no result: SMN2 splice enh)
O=C(O)c1cccc(CSc2n[nH]c(-c3ccc(Cl)cc3Cl)n2)c1	FLuc modulator 27µM
COc1ccc(NC(=O)O/N=C/c2ccncc2)cc1	FLuc modulator inconclusive
COc1ccc(O)c(-c2cc(-c3ccccc3Cl)[nH]n2)c1	FLuc modulator 11µM, ELG1 genotox inconclusive (no result: SMN2 splice enh)
COc1ccc(S(=O)(=O)N(C)C)cc1NC(=O)COC(=O)c1nc2nccc(C)n2n1	none (no result: SMN2 splice enh)
O=C(COc1ccccc1)Nc1nc2ccccc2[nH]1	Rab9 promoter act 3.5µM, FLuc modulator 12µM, NPC1 promoter act inconclusive, ELG1 DNA repair inconclusive, ELG1 genotox 4.5µM, SMN2 splice enh inconclusive
NC(=O)c1ccc(NC(=O)Nc2ccc3c(c2)OCO3)cc1	Rab9 promoter act inconclusive, FLuc modulator 24µM, NPC1 promoter act inconclusive, ELG1 DNA repair inconclusive, ELG1 genotox inconclusive (no result: SMN2 splice enh)
CC(=O)Nc1cccc(C(=O)NC2CCCc3c2cnn3-c2ccc(C(C)(C)C)cc2)c1 (centres undefined)	FLuc modulator inconclusive, ELG1 DNA repair 8.2µM (no result: SMN2 splice enh)
COc1cccc(CNC(=O)CCc2cn(Cc3ccccc3Cl)c3ccccc23)c1	none (no result: Rab9 promoter act, NPC1 promoter act, ELG1 DNA repair, ELG1 genotox, SMN2 splice enh)
Cc1csc(NC(=O)c2ccc(OCC3CCCO3)cc2)n1 (centres undefined)	Rab9 promoter act 0.447µM, FLuc modulator 5.36µM, NPC1 promoter act inconclusive, ELG1 DNA repair inconclusive, SMN2 splice enh 1.41µM
CCOc1cccc(C(=O)Nc2ccc(NC(=O)c3ccccc3)c(C)c2)c1	FLuc modulator 13µM (no result: SMN2 splice enh)
COc1cccc(NC(=O)c2ccn(C)n2)c1	Rab9 promoter act 2.8µM, FLuc modulator inconclusive, NPC1 promoter act inconclusive, ELG1 DNA repair inconclusive, ELG1 genotox inconclusive, SMN2 splice enh 14µM
COc1cccc(NC(=O)c2nc(SC)ncc2Cl)c1	none (no result: SMN2 splice enh)
O=C(Cn1cnc2ccccc21)Nc1cccc([N+](=O)[O-])c1	ELG1 DNA repair inconclusive
C/C(=N\Nc1nc(N)cc(Cl)n1)c1cccc([N+](=O)[O-])c1	FLuc modulator inconclusive
COc1ccc(-n2c(SCC(=O)N3CCC(C(=O)O)CC3)nc3ccccc3c2=O)cc1OC	none (no result: SMN2 splice enh)
COc1cccc(NC(=O)c2ccccc2Br)c1	Rab9 promoter act 3.5µM, FLuc modulator 15µM, NPC1 promoter act 4µM, ELG1 DNA repair inconclusive, ELG1 genotox inconclusive (no result: SMN2 splice enh)
O=c1[nH]c(SCc2ccc(Cl)cc2)nc2[nH]ncc12	FLuc modulator inconclusive, ELG1 DNA repair inconclusive, ELG1 genotox inconclusive, SMN2 splice enh inconclusive
Cc1ccccc1-c1nnc(-c2cccs2)o1	Rab9 promoter act inconclusive, FLuc modulator 12µM, ELG1 DNA repair inconclusive, ELG1 genotox inconclusive, SMN2 splice enh 20µM

Assay outcomes (PubChem)
